From PubChem BioAssay AID1159580 (chemical genetic matrix, 2015)
Where “and” joins values, the source holds several entries; their conditions need not be identical. Equal entries are not always repeated. Hit rate of the full screen: of about 5,500 compounds, about 2,000 (36%) were called active. Another 18% or so got no clear call; they are omitted. Cut-off read from the data, not from the text of the source: active = normalized growth mostly below about 0.91 (no sharp cut-off); inconclusive = no clear call, values can overlap the other calls; inactive = mostly above about 0.92. This is one part of the list.

Assay: chemical genetic growth profiling, strain panel (AID 1159580);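 note: tested at 20 µM; growth read once vehicle control cultures reached saturation at 30 °C; 1 = growth at the plate median or of vehicle wells; lower values mean less growth of the strain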
Details: S. cerevisiae deletion strains, growth OD

Measured: normalized growth

CC(=O)Oc1ccc2c(c1)CCC1C2CC[C@]2(C)C(=O)CCC12 (some centres undefined)
inactive: locus YAL013W, strain DEP1, stronger effect = lower value 0.985 | locus YAL021C, strain ccr4, stronger effect = lower value 0.995 | locus YAL026C, strain drs2, stronger effect = lower value 0.992 | locus YAL030W, strain snc1, stronger effect = lower value 0.972 | locus YBL061C, strain skt5, stronger effect = lower value 0.987 | locus YBR009C, strain hhf1, stronger effect = lower value 0.986 | locus YBR021W, strain FUR4, stronger effect = lower value 0.961 | locus YBR023C, strain chs3, stronger effect = lower value 0.985 | locus YBR171W, strain sec66, stronger effect = lower value 0.963 | locus YBR229C, strain ROT2, stronger effect = lower value 1 | locus YBR231C, strain swc5, stronger effect = lower value 0.984 | locus YBR279W, strain paf1, stronger effect = lower value 0.98 | locus YCL011C, strain gbp2, stronger effect = lower value 0.994 | locus YCL016C, strain dcc1, stronger effect = lower value 0.997 | locus YCL029C, strain bik1, stronger effect = lower value 1.03 | locus YCL061C, strain MRC1, stronger effect = lower value 0.985 | locus YCL069W, strain vba3, stronger effect = lower value 0.986 | locus YCR088W, strain abp1, stronger effect = lower value 0.979 | locus YDL005C, strain med2, stronger effect = lower value 0.959 | locus YDL035C, strain GPR1, stronger effect = lower value 0.957 | locus YDL040C, strain nat1, stronger effect = lower value 0.989 | locus YDL074C, strain BRE1, stronger effect = lower value 0.911 | locus YDL101C, strain DUN1, stronger effect = lower value 1 | locus YDL134C, strain PPH21, stronger effect = lower value 0.977 | locus YDL185W, strain tfp1, stronger effect = lower value 1 | locus YDL192W, strain arf1, stronger effect = lower value 1.01 | locus YDR001C, strain nth1, stronger effect = lower value 0.985 | locus YDR069C, strain doa4, stronger effect = lower value 0.969 | locus YDR101C, strain arx1, stronger effect = lower value 1.02 | locus YDR150W, strain NUM1, stronger effect = lower value 0.994 | locus YDR159W, strain sac3, stronger effect = lower value 0.979 | locus YDR162C, strain NBP2, stronger effect = lower value 0.998 | locus YDR195W, strain ref2 0.942 | locus YDR297W, strain sur2, stronger effect = lower value 0.99 | locus YDR318W, strain mcm21, stronger effect = lower value 1.01 | locus YDR334W, strain swr1, stronger effect = lower value 0.984 | locus YDR335W, strain msn5, stronger effect = lower value 0.992 | locus YDR388W, stronger effect = lower value 1.02 | locus YDR392W, strain spt3, stronger effect = lower value 1.03 | locus YDR502C, strain sam2, stronger effect = lower value 1.01 | locus YEL003W, strain gim4, stronger effect = lower value 0.988 | locus YEL037C, strain rad23, stronger effect = lower value 0.989 | locus YEL061C, strain CIN8 (second series), stronger effect = lower value 0.977 | locus YEL061C, strain CIN8, stronger effect = lower value 0.998 | locus YER015W, strain faa2, stronger effect = lower value 0.964 | locus YER016W, strain bim1, stronger effect = lower value 0.991 | locus YER110C, stronger effect = lower value 1.01 | locus YER111C, strain swi4, stronger effect = lower value 0.96 | locus YER155C, strain BEM2 (second series), stronger effect = lower value 0.923 | locus YER155C, strain BEM2, stronger effect = lower value 1.02 | locus YER167W, strain BCK2, stronger effect = lower value 1.02 | locus YFR010W, strain ubp6, stronger effect = lower value 0.985 | locus YGL078C, strain dbp3, stronger effect = lower value 1.02 | locus YGL086W, strain mad1, stronger effect = lower value 1 | locus YGL167C, strain pmr1, stronger effect = lower value 0.98 | locus YGL173C, strain kem1, stronger effect = lower value 0.981 | locus YGL227W, strain vid30, stronger effect = lower value 0.987 | locus YGL240W, strain doc1, stronger effect = lower value 0.95 | locus YGL248W, strain PDE1, stronger effect = lower value 0.949 | locus YGL253W, strain hxk2, stronger effect = lower value 0.995 | locus YGR135W, strain pre9, stronger effect = lower value 1.01 | locus YGR229C, strain SMI1, stronger effect = lower value 1.03 | locus YGR252W, strain gcn5, stronger effect = lower value 0.887 | locus YHR013C, strain ard1, stronger effect = lower value 1 | locus YHR027C, strain rpn1, stronger effect = lower value 0.969 | locus YHR030C, strain SLT2, stronger effect = lower value 1.01 and 0.944 | locus YHR079C, strain IRE1 (second series), stronger effect = lower value 1.02 | locus YHR079C, strain IRE1, stronger effect = lower value 0.933 | locus YHR094C, strain hxt1, stronger effect = lower value 1.02 | locus YHR129C, strain ARP1, stronger effect = lower value 1.01 | locus YHR142W, strain chs7, stronger effect = lower value 0.978 | locus YHR200W, strain rpn10, stronger effect = lower value 1.02 | locus YIL066C, strain RNR3, stronger effect = lower value 0.944 | locus YIL073C, strain SPO22, stronger effect = lower value 0.921 | locus YIL125W, strain kgd1, stronger effect = lower value 1.01 | locus YIR030C, strain dcg1, stronger effect = lower value 1.02 | locus YJL092W, strain hpr5, stronger effect = lower value 0.981 | locus YJL095W, strain BCK1 (second series), stronger effect = lower value 0.985 | locus YJL095W, strain BCK1, stronger effect = lower value 0.92 and 0.928 | locus YJL115W, strain asf1, stronger effect = lower value 0.978 | locus YJL129C, strain trk1, stronger effect = lower value 0.984 | locus YJL134W, strain LCB3, stronger effect = lower value 1.01 | locus YJL154C, strain vps35, stronger effect = lower value 0.979 | locus YJL164C, strain tpk1, stronger effect = lower value 0.996 | locus YJL166W, strain qcr8, stronger effect = lower value 0.96 | locus YJL168C, strain set2, stronger effect = lower value 1.01 | locus YJL187C, strain SWE1 (second series), stronger effect = lower value 0.969 | locus YJL187C, strain SWE1, stronger effect = lower value 0.981
active: locus YDR137W, strain rgp1, stronger effect = lower value 0.808
